The source of these data is PubChem BioAssay (Tox21).

Structures are written as SMILES. Where “and” joins values, the source holds several entries; their conditions need not be identical. Identical values can stand only once. Results filed as inconclusive are left out. Calls of active or inactive are those of the source. Unless noted, the call rests on the fitted dose curve; in most records, active means well fitted curve in the direction sought with a large enough effect in the repeat runs; inconclusive means weak or mixed curves; inactive means no such curve, though single readings can be large; an effect the other way counts as inactive or inconclusive.

Test [1] addresses Estrogen receptor beta (Homo sapiens) (UniProt Q92731). The experiment in a line: qHTS assay to identify small molecule agonists of the estrogen receptor beta (ER-beta) signaling pathway (AID 1259377; active means well fitted activation curve with a large enough effect in the signal ratio in the repeat runs, not every such curve was filed as active; the % refers to the signal ratio). The method in brief: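 Ratiometric beta-lactamase FRET read-out came after 2 h substrate loading at room temperature. It followed 16 h compound treatment at 37C of GripTite HEK293T cells carrying a UAS-bla reporter, plated in 2% charcoal-stripped FBS medium.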
(In general: qHTS replaces the single test concentration by a dilution series.)

For test [2] the target is unchanged. The experiment in a line: qHTS assay to identify small molecule antagonists of the estrogen receptor beta (ER-beta) signaling pathway (AID 1259378; active means well fitted inhibition curve with a large enough effect in the signal ratio in the repeat runs, not every such curve was filed as active; the % refers to the signal ratio; further: potency means the concentration at half of the fitted maximal effect). The method, boiled down: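 ER-beta-UAS-bla HEK293T (GripTite) cells in 2% charcoal-stripped FBS medium were preincubated 6 hr at 37C, dosed with compound, then stimulated with 1 nM E2 (final) for 16 hr; beta-lactamase reporter read by B/G FRET fluorescence after 2 hr substrate loading.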

Test [3] is described as follows: qHTS assay to identify small molecule agonists of the androgen receptor (AR) signaling pathway in the presence of an antagonist - cell viability counter screen (AID 1259379). Further: nearly all actives have a fitted effect of over 25% in size. Further: potency means the concentration at half of the fitted maximal effect. The method in brief:
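Viability counter screen: CellTiter-Fluor fluorescence, measured in the same wells as the luciferase read-out. MDA-kb2 cells, 3,000/well, with nilutamide at 3.0uM final and compounds at 15 concentrations, 16 hr at 37C, 0% CO2.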

Test [4] can be described thus: qHTS assay to identify small molecule agonists of the estrogen receptor beta (ER-beta) signaling pathway - cell viability counter screen (AID 1259380). Further: nearly all actives have a fitted effect of over 30% in size. The method, boiled down:
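Luminescence read-out (CellTiter-Glo, 30 min, room temp) taken in the same wells as the beta-lactamase reporter assay; ER-beta-UAS-bla HEK293T cells exposed to DMSO-dissolved compounds for 16 hr at 37C in 2% charcoal-stripped FBS medium.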

The nature of test [5]: qHTS assay to identify small molecule antagonists of the estrogen receptor beta (ER-beta) signaling pathway - cell viability counter screen (AID 1259382). Further: series mostly up to about 92 µM; nearly all actives have a fitted effect of over 55% in size. The method, boiled down:
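Luminescent ATP read-out (CellTiter-Glo, 30 min, RT) taken in the same wells as the bla reporter assay. HEK293T ER-beta-UAS-bla cells in 2% charcoal-stripped FBS were exposed to compounds with 1nM E2 for 16 hr at 37C.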

For test [6], the target named is Estrogen receptor (Homo sapiens) (UniProt P03372). Nature of the test: qHTS assay to identify small molecule agonists of the estrogen receptor alpha (ER-alpha) signaling pathway in the presence of an antagonist (AID 1259383; calls by dose curve; further: top concentration of the series differs between compounds; nearly all actives have a fitted effect of over 15% in size). The method in brief: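 Luciferase luminescence (ONE-Glo, 30min at room temperature) measured in VM7Luc4E2 cells after 22hr compound exposure at 15 concentrations, with 10.0nM ICI-182,780 final present; cells express endogenous ER-alpha and carry four EREs upstream of luciferase.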

Test [7] in a line: qHTS assay to identify small molecule agonists or antagonists of the thyroid stimulating hormone receptor (TSHR) signaling pathway - wild type cell line counter screen (AID 1259384; calls by dose curve). The method, boiled down: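 Wild-type HEK293 cells were plated 18 h at 37 C/5% CO2, pin-dosed with compound plus Ro20-1724 medium, held 30 min at room temperature, then given cAMP-d2 and anti-cAMP-cryptate; fluorescence was read after 1 h. Fifteen concentrations, triplicate.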

The target in test [8] is Thyrotropin receptor (Homo sapiens) (UniProt P16473). The experiment in a line: qHTS assay to identify small molecule antagonists of the thyroid stimulating hormone receptor (TSHR) signaling pathway (AID 1259385; calls by dose curve; further: nearly all actives have a fitted effect of over 20% in size). The method in brief: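 TSHR-HEK293 cells were plated and held 18 h at 37C/5% CO2, then given compound plus Ro20-1724 and stimulated with TSH at 1.5 ng/mL final. After 30 min at room temperature, cAMP was detected with cAMP-d2/anti-cAMP-cryptate (1 h) by fluorescence.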

Test [9] is described as follows: qHTS assay to identify small molecule agonists of the estrogen receptor alpha (ER-alpha) signaling pathway in the presence of an antagonist - cell viability counter screen (AID 1259386).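 Further: series mostly up to about 92 µM; cells exposed to compounds for 22 h at 37 °C before the viability read; nearly all actives have a fitted effect of over 30% in size.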 The method, boiled down:
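Read-out: CellTiter-Fluor fluorescence after 1hr reagent incubation, measured in the same wells as the luciferase readout. VM7Luc4E2 cells were exposed to 15 compound concentrations with 10.0nM ICI-182,780 for 22hr at 37C.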

Test [10] addresses Androgen receptor (Homo sapiens) (UniProt P10275). Nature of the test: qHTS assay to identify small molecule agonists of the androgen receptor (AR) signaling pathway in the presence of an antagonist (AID 1259381; calls by dose curve; further: nearly all actives have a fitted effect of over 15% in size). The method in brief: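 Luciferase read-out (ONE-Glo, 30min room temperature) in MDA-kb2 MMTV-reporter cells; agonist mode run in presence of AR antagonist nilutamide, 3.0uM final. Compounds tested as 15-point series, 16hr exposure at 37C, 0% CO2.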

Sequence of Estrogen receptor beta (Homo sapiens) (Q92731 whole entry, looked up): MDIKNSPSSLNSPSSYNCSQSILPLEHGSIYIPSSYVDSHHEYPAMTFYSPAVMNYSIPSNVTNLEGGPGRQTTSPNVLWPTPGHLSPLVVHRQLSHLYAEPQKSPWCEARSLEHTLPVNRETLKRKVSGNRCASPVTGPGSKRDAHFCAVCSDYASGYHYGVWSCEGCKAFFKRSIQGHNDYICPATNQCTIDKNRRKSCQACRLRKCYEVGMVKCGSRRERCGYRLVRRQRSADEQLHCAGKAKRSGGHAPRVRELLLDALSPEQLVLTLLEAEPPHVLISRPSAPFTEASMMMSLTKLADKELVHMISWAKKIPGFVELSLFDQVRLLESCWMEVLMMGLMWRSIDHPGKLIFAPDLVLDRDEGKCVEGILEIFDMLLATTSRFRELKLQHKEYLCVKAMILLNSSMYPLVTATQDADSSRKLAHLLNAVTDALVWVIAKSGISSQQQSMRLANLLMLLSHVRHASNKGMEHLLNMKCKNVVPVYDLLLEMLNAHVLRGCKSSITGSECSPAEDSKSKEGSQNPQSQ
Sequence of Androgen receptor (Homo sapiens) (P10275 whole entry, looked up): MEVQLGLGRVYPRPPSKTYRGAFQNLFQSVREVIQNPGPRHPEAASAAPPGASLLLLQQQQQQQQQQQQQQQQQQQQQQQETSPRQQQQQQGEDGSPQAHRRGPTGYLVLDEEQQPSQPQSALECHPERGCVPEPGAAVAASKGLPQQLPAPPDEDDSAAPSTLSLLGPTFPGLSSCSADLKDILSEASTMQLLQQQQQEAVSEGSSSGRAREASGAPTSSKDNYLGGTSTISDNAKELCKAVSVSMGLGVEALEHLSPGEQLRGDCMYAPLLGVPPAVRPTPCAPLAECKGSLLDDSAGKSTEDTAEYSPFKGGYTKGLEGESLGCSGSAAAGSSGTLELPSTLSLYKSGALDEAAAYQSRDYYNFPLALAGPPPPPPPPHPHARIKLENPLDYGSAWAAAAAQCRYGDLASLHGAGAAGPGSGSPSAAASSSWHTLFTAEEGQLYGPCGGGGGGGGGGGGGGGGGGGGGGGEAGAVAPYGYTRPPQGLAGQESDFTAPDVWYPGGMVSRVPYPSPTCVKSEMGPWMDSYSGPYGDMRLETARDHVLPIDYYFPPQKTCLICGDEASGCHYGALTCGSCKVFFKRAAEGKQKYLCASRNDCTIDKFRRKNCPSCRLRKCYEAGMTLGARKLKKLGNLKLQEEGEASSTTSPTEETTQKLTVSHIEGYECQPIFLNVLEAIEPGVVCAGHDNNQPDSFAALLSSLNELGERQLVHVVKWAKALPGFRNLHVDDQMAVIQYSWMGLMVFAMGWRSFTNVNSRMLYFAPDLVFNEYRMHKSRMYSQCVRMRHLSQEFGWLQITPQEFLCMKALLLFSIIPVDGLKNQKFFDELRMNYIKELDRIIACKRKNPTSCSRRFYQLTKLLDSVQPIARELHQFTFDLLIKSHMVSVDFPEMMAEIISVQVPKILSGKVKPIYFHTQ
Sequence of Estrogen receptor (Homo sapiens) (P03372 whole entry, looked up): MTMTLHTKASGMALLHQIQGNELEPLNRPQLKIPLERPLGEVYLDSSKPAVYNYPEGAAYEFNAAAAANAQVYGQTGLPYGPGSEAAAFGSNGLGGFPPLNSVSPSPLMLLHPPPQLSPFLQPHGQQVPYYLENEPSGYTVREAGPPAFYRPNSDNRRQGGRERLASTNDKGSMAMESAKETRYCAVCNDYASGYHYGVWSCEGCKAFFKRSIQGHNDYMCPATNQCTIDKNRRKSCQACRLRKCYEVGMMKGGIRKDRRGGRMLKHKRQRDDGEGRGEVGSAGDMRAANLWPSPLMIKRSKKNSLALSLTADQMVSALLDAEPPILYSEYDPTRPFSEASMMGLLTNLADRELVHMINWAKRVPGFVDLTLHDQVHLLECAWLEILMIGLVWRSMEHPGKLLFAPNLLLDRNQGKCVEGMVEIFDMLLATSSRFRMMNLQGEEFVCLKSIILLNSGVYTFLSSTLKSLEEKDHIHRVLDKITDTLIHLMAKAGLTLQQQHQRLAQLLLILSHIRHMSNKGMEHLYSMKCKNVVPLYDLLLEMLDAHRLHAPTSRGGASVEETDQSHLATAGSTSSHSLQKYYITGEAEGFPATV
Sequence of Thyrotropin receptor (Homo sapiens) (P16473 whole entry, looked up): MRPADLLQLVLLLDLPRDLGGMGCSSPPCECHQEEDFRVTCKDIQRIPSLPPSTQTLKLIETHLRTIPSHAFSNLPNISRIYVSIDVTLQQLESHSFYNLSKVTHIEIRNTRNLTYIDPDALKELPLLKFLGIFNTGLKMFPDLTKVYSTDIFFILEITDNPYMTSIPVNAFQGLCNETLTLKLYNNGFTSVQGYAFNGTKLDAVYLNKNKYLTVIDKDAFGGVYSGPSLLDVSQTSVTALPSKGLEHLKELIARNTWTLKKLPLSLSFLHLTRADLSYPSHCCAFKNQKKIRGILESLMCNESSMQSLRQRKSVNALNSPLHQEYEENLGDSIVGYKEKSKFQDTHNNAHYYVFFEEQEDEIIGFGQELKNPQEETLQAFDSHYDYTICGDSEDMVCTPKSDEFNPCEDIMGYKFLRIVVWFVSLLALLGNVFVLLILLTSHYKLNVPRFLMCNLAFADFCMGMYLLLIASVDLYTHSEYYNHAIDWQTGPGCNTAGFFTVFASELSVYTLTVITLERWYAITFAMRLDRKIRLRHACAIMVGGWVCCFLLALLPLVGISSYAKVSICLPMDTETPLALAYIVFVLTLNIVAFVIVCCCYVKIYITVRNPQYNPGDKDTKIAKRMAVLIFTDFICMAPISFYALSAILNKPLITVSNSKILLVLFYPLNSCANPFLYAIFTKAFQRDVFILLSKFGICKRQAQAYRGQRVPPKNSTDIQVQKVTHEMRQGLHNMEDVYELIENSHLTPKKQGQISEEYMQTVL

For `COc1cc(CC(C)N)cc2c1OCO2` (configuration not stated), the Potency result in test [1], in [2], in test [3], in test [4], in test [5] and in [6] was “inactive” throughout. Further, in test [7], the outcome was inactive.
`Clc1cc(C(Cl)(Cl)Cl)cnc1Cl`: the Potency result in test [1], in test [2], in [4], in test [5], in test [6] and in test [8] was “inactive” in each case. The Potency entry in test [9] is “inactive”. Also, in [3], the Potency was 24.3 µM (active). The call in [7] was inactive.
For `N#C/C(N)=C(/N)C#N`, the Potency entry in test [1], in test [2], in [3], in test [4], in test [5] and in [6] was “inactive” each time. The Potency result in test [9] is “inactive”. The call in [7] was inactive.
As for `CC(=O)C(C)(C)C`, the Potency entry in test [1], in [2], in [3], in test [4], in test [5] and in [6] was “inactive” in each case. Moreover, in [9], the Potency entry is “inactive”. Also, the molecule was called inactive in test [7].
In the case of `CCC(Cl)CCl` (configuration not stated), the Potency entry in test [1], in test [2], in test [3], in [4], in test [5] and in [6] was “inactive” throughout. The Potency result in [8] and in test [9] was “inactive” throughout. Moreover, the molecule was called inactive in [7].
As to `CC(=O)CCC(C)=O`, the Potency result in test [1], in test [2], in test [3], in [4], in [5] and in [6] was “inactive” in each case. The Potency entry in test [9] is “inactive”. Also, the molecule was classed as inactive in test [7].
In the case of `ClCC(Br)CBr` (configuration not stated), the Potency entry in test [1], in test [2], in test [3], in test [4], in test [5] and in test [6] was “inactive” throughout. The Potency entry in test [9] is “inactive”. Besides, in test [7], the call was inactive.
Regarding `CCOP(=S)(OCC)SCSCC`, the Potency result in test [1], in test [2], in [3], in test [4], in test [5] and in test [6] was “inactive” throughout. Further, the Potency entry in [8] and in test [9] was “inactive” each time. Besides, the molecule was called inactive in [7].
As for `CC1Sc2c(C(=O)O)c(=O)c3cc(F)c(N4CCNCC4)cc3n21` (configuration not stated), the Potency result in test [1], in test [3], in [4], in [10], in test [5] and in [6] was “inactive” each time. Moreover, the Potency entry in test [8] and in test [9] was “inactive” each time. In addition, in test [7], the result was inactive.
For the molecule `CCC(Br)(CC)C(=O)NC(N)=O`, the Potency result in [1], in [2], in test [3], in test [4], in [5] and in [8] was “inactive” each time. For the same molecule, the Potency entry in [9] was “inactive”. Further, in test [7], the outcome was inactive.
Regarding `CC(C)N(CCC(C(N)=O)(c1ccccc1)c1ccccn1)C(C)C` (configuration not stated), the Potency entry in test [1], in test [2], in [3], in [4], in test [5] and in test [8] was “inactive” each time. For the same molecule, in test [9], the Potency entry was “inactive”. Further, the call in test [7] was inactive.
For the molecule `ClCCCCBr`, the Potency result in test [1], in test [2], in [3], in [4], in test [5] and in test [8] was “inactive” throughout. The Potency entry in test [9] is “inactive”. Besides, the molecule was classed as inactive in test [7].
For `O=C(O)CC(Cl)C(=O)O` (configuration not stated), the Potency result in [1], in test [2], in [3], in test [4], in test [5] and in [8] was “inactive” each time. For the same molecule, the Potency result in [9] is “inactive”. Also, the result in test [7] was inactive.
`NCCCNCCCN`: the Potency result in test [1], in test [2], in [3], in test [10], in test [8] and in [9] was “inactive” in each case. Moreover, the outcome in test [7] was inactive.
Consider `CCCCOC(=O)c1ccccc1C(=O)OCc1ccccc1`, for which the Potency entry in test [1], in [3], in test [5], in test [8] and in test [9] was “inactive” throughout. The Potency in [2] is 6.1 µM (active) and 9.15 µM (active). For the same molecule, the result in [7] was inactive.
Consider `CCOP(=S)(OCC)SCn1nnc2ccccc2c1=O`, for which the Potency result in [1], in [4], in [5], in test [6] and in test [8] was “inactive” each time. For the same molecule, in test [2], the Potency is 68.6 µM (active). Further, in test [7], the call was inactive.
In the case of `CN1C(=O)NC(=O)C(C)(C2=CCCCC2)C1=O` (configuration not stated), the Potency entry in test [1], in test [2], in [3], in [4], in test [5] and in test [8] was “inactive” throughout. Further, in test [9], the Potency result is “inactive”. In test [7], the molecule was called inactive.
For `COC(N)=O`, the Potency result in test [1], in test [2], in [3], in test [5], in [6] and in [9] was “inactive” each time.
Turning to `Cl/C=C\C[N+]12CN3CN(CN(C3)C1)C2`, the Potency entry in [1], in [2], in test [4], in [10], in test [5] and in test [6] was “inactive” in each case. Besides, the Potency entry in test [9] was “inactive”. In test [7], the result was inactive.
As for `O=C(O)C(F)(F)C(F)(F)C(F)(F)C(F)(F)C(F)(F)C(F)(F)C(F)(F)C(F)(F)C(F)(F)C(F)(F)F`, the Potency result in test [1], in [2], in test [3], in [5] and in test [9] was “inactive” throughout.
For the molecule `c1ccc(CN2CCNCC2)cc1`, the Potency entry in test [1], in [2], in test [3], in [4], in [5] and in test [8] was “inactive” each time. Further, the Potency entry in [9] is “inactive”. Besides, the molecule was classed as inactive in test [7].
On to `CCOC(=O)CBr`, for which the Potency result in test [1], in test [2], in [3], in test [4], in test [5] and in test [9] was “inactive” each time. For the same molecule, the molecule was classed as inactive in test [7].
Take `CCCCCCCCOC(=O)c1ccc(C(=O)OCCCCCCCC)c(C(=O)OCCCCCCCC)c1`: the Potency result in [1], in [2], in [3], in test [5], in test [8] and in test [9] was “inactive” in each case. Further, the result in test [7] was inactive.
Consider `CCC(COC(=O)c1cc(OC)c(OC)c(OC)c1)(c1ccccc1)N(C)C` (configuration not stated), for which the Potency result in test [1], in [2], in [3], in test [4], in test [5] and in [9] was “inactive” each time.
In the case of `CCCCN=C=O`, the Potency entry in test [1], in test [2], in [3], in [4], in [5] and in test [8] was “inactive” each time. Also, the Potency result in [9] was “inactive”. Further, the molecule was called inactive in test [7].
On to `COc1nn(C(=O)NS(=O)(=O)c2ccccc2OC(F)(F)F)c(=O)n1C`, for which the Potency entry in test [1], in [2], in test [3], in test [4], in [5] and in test [8] was “inactive” each time. In addition, the Potency result in [9] was “inactive”. Further, the outcome in test [7] was inactive.
As for `C=CC(=O)OC(C)(C)C`, the Potency result in test [1], in [2], in test [3], in test [4], in test [5] and in [9] was “inactive” throughout. Moreover, in test [7], the result was inactive.
For `CCOc1ccc(C(C)(C)COCc2cccc(Oc3ccccc3)c2)cc1`, the Potency entry in test [1], in [2], in [3], in test [5], in [6] and in test [8] was “inactive” throughout. The Potency result in test [9] is “inactive”. In [7], the result was inactive.
In the case of `Nc1nc(N)nc(N)n1`, the Potency entry in [1], in [2], in test [3], in test [4], in test [5] and in test [8] was “inactive” in each case. In addition, the Potency result in test [9] is “inactive”. In addition, the result in test [7] was inactive.
